NS1 function inh: influenza NS1 inhibition; AID 2326; 270,000 tested, 0.4% active; Potency, µM (doses to about 46.1 µM), inactives show at the highest dose activity, positive = more growth; calls by dose curve; also: potency is read from the fitted curve at half-maximal effect; actives are rising curves; nearly all actives have a fitted effect of over 50% in size
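S. cerevisiae expressing influenza A NS1, grown in glucose, washed, then diluted 1:100 into pH 6.0 -URA galactose medium with 23 nl compound. Growth recovery read as OD600; NS1-free strain serves as control.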
Pf growth 96h: P. falciparum growth inhibition at 96 hour, primary screen for plastid delayed-death inhibitors; P. falciparum luciferase reporter growth, 96 h; Potency, µM (highest dose often 28.7 µM), for the others: at the highest dose activity change, negative = inhibition, most hits filed as inhibitors; 320,000 tested, 6.9% active; also: potency is read from the fitted curve at half-maximal effect; % is scaled to controls: 0 for no effect and ±100 for the full control effect
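P. falciparum expressing integrated firefly luciferase, in erythrocytes at 2% hematocrit, 0.05% parasitemia, incubated with compounds 96 h at 37 C, 5% CO2. Growth inhibition read as loss of luminescence; two-generation exposure targets delayed-death apicoplast inhibitors.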
Shiga inhibitor: blocks Shiga toxin action in Vero cells; 290,000 tested, 9.2% active; inhibition, % at 38.7 µM; Vero cells, Shiga toxin protein synthesis inhibition reporter; in the data active = inhibition mostly above about 28%, no sharp cut-off; inactive = mostly below about 43%; also: 0% is about no effect
Cycloheximide cs: affects cycloheximide protein synthesis inhibition readout, counter-screen | 300,000 tested, 12% active | max response, % | cell reporter, cycloheximide protein synthesis inhibition counterscreen | AID 2314; in the data active = max response mostly above about 13%, no sharp cut-off; inactive = mostly below about 14%; also: read at 38.3 µM for the half of the compounds with a filed dose; 0% is about no effect
Pf growth 48h: P. falciparum growth inhibition at 48 hours (one generation); Potency, µM (titrated, usually from 28.7 µM), without a hit: at the top dose activity change, negative = inhibition, hits mostly inhibitors; AID 504832; P. falciparum luciferase growth in erythrocytes, 48 h; 310,000 tested, 5.9% active; also: potency is read from the fitted curve at half-maximal effect; % is scaled to controls: 0 for no effect and ±100 for the full control effect
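Parasite viability was followed by luminescence of a genomically integrated firefly luciferase. Cultures held 0.1% parasitemia at 2% hematocrit (final), incubated under 5% CO2 at 37 C.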
The depositor's hits bear a star; u = inconclusive; x = not tested or not shown; [ ] = another dose, or the depositor's remark. In the library only some 21% were active in any assay of this set; here they are far more common. Unless noted, calls follow the shape of the dose curve; as a rule, active = well fitted inhibition curve with a large enough effect; inconclusive = small, poorly fitted or top-dose-only effect, or another doubt; inactive = no such curve, though single readings can be large or run the other way.

SMILES | NS1 function inh | Pf growth 96h | Shiga inhibitor | Cycloheximide cs | Pf growth 48h
CN(C)CCN1C(=O)c2oc3ccccc3c(=O)c2C1c1ccc(F)cc1 (configuration not stated) | -12% | u | 5 | -2 | u
Fc1cccc(C2NN=C(c3ccccc3)S2)c1 (configuration not stated) | 17% | 246% | 112* | 73* | 270%
Cc1ccccc1OCCN(C#N)c1nc(N(C)C)nc(N(C)C)n1 | -1% | 26% | 9 | 1 | 12µM*
CCN1C(=O)/C(=C2\SC(=S)N(CCCOC)C2=O)c2ccccc21 | -3% | 10µM* | -12 | -2 | u
CC(C)c1cccc(C(C)C)c1NC(=O)COC(=O)c1ccc2c(c1)S(=O)(=O)c1ccccc1C2=O | 7% | 15% | -12 | 13 | 2%
O=C(NCCCn1ccnc1)Nc1ccc(Cl)cc1 | -24% | 2% | 30 | 20 | 0%
O=C(Nc1nc(-c2ccc(S(=O)(=O)N3CCCCCC3)cc2)cs1)c1ccccc1 | 13% | 1% | -4 | -5 | x
COc1ccc(/C=C/C(=O)c2ccc([N+](=O)[O-])o2)cc1OC | x | u | x | x | 12µM*
CCn1c(=O)c2sccc2n2c(CCCC(=O)N3CCN(c4ccccn4)CC3)nnc12 | 4% | u | 5 | 6 | 10µM*
COC(=O)C(C)(C)ONC(=O)Nc1ccc(C)cc1 | 3% | 18% | 43* | 21* | 52%
COc1ccc(OC)c(/C=N/N2CCN(c3ccc(Cl)cc3)CC2)c1 | 1% | -2% | 14 | -1 | -4%
CCCCCCCCCCCCCCCCCCO | x | 12% | -2 | -1 | 0%
CCc1ccc(-c2cc(C(=O)N/N=C/c3ccco3)[nH]n2)cc1 | x | -13% | -9 | -4 | 7%
c1ccc2nc3c(cc2c1)CCCCC3 | 3% | -21% | 44* | 30* | 0%
COC(=O)CSC1=C(C#N)C(c2ccc(C(C)C)cc2)CC(=O)N1 (configuration not stated) | -7% | -24% | -12 | -8 | x
Cc1nc2ccccc2c(=O)n1CCc1ccccc1 | -8% | u | 53 | 16* | u
O=C(Nc1ccc2c(c1)OCCO2)c1ccc(Br)o1 | -70% | -14% | 91* | 42* | -35%
O=S(=O)(Nc1ccc(O)c2ccccc12)c1ccc(Br)cc1 | -1% | u | -5 | -3 | 4.7µM*
COc1ccc2[nH]c(C)c(C(=O)CN(C)CC3OCCO3)c2c1 | 11% | 11% | -8 | 1 | 2%
CCCCCn1c2nc3ccccc3nc2c2c(=O)n(CC(C)C)cnc21 | 6% | 2.9µM* | -20 | -4 | x
Cc1ccc(C(=O)NNC(=O)CSc2nnc(-c3ccncc3)n2-c2ccc(C)cc2)cc1 | -13% | -22% | -6 | -3 | u
C/C(=N\NC(=O)c1nn(C)cc1Cl)c1ccncc1 | 21% | 7% | 46* | 31* | 19%
COc1ccc(-c2nc(N)ncc2-c2ccc(OC)c(OC)c2)c(O)c1 | -2% | -3% | 4 | -2 | -7%
Cc1ccc(S(=O)(=O)c2c(N)n(CCCO)c3nc4ccccc4nc23)cc1 | -11% | u | -8 | -4 | x
Cc1cc(NC(=O)c2cccc(S(=O)(=O)N3c4ccccc4CC3C)c2)no1 (configuration not stated) | u | 5.2µM* | -2 | -1 | 3.3µM*
SMILES | NS1 function inh | Pf growth 96h | Shiga inhibitor | Cycloheximide cs | Pf growth 48h
CSc1nsc(SC)c1C(=O)Nc1ccc(C(C)(C)C)cc1 | 10% | u | 53* | 10 | u
C/C(=N\OC(=O)c1c(-c2ccccc2Cl)noc1C)c1ccncc1 | 4% | 23% | -4 | -5 | 31%
COc1ccc(NS(=O)(=O)c2cccc(C(=O)NNC(=O)CN3C(=O)NC(C)(C)C3=O)c2)cc1 | x | 23% | x | x | 10%
COc1ccccc1C1=CC(=O)CC(C)(C)C1=O | x | 81% | x | x | 7%
O=C(N/N=C/c1ccccc1[N+](=O)[O-])c1cnccn1 | 0% | 125% | 91* | 31* | 86%
C=CCNC(=O)C1CCC(C(=O)NCC=C)CC1 (configuration not stated) | x | u | 5 | -1 | 14%
Cc1nc(SCC(=O)Nc2cc(S(=O)(=O)N3CCOCC3)ccc2Cl)nc(C)c1C | x | 15µM* | x | x | u
COc1ccc(NC(=O)n2nc(OC(=O)c3cccs3)cc2N)cc1 | -5% | 123% | 51* | 33* | 181%
O=C(Nc1cc(Cl)ccc1N1CCOCC1)c1ccc(Br)o1 | 1% | -2% | 65* | 69* | 184%
COc1ccc(F)cc1CN1CCN(c2cc(C)nc3c4c(C)cc(C)nc4nn23)CC1 | -25% | u | -20 | -2 | 15µM*
Cc1ccc(CN(C(=O)Cc2cccs2)C(C(=O)NC2CCCC2)c2ccncc2)cc1 (configuration not stated) | -17% | 1% | -6 | -3 | u
Cc1cccc(Cc2nnc(CCC(=O)N(CC3CC3)CC3CCCO3)o2)c1 (configuration not stated) | -4% | u | 58* | 47* | -16%
CSc1ccc(CCNC(=O)C2CCCN(c3nn4c(=O)cc(C)nc4s3)C2)cc1 (configuration not stated) | -5% | -13% | -9 | -2 | u
CCOC1OC(=O)C(Cl)=C1Nc1ccc(C)cc1 (configuration not stated) | x | 5% | 2 | 4 | 22%
Cc1cccc(N=Nc2c(C)nn(-c3ccccc3)c2N)c1C | -5% | 53% | 72* | 77* | 122%
CCN(CC)S(=O)(=O)c1ccc(NC=C(C#N)C#N)cc1 | -1% | 4% | -9 | 1 | 22%
CCC(=O)N1CCN(c2ccccc2NC(=S)NC(=O)c2ccco2)CC1 | 12% | -1% | -1 | -2 | u
CCOc1ccc(NC(=O)C2=NN(c3ccccc3)C(=O)CC2)cc1S(=O)(=O)N1CCCCC1 | x | u | x | x | 12µM*
CCOc1ccc(OCc2ccc(C(=O)N3N=C(C(F)F)CC3(O)C(F)F)o2)cc1 (configuration not stated) | 2% | x | 3 | 10 | 37%
CCCC(c1nnnn1C1CCCC1)N1CCN(c2ccccc2F)CC1 (configuration not stated) | -48% | u | -3 | -3 | u
COc1ccc(N2C(=O)c3ccccc3S2(=O)=O)cc1 | -10% | 46% | 24 | 8 | 2.9µM*
